Potency and growth rescue (activation) data for 27 molecules are collected here from PubChem BioAssay AID652104 (National Center for Advancing Translational Sciences (NCATS), 2013).

The whole screen tested about 410,000 compounds, of which about 7,200 (1.8%) were called active. Not shown: some 7% with an inconclusive outcome. What follows is part of a selection rich in actives, with near analogues and random picks from the rest. Where a call stands in place of a potency, no number is given. Values without a mark were called inactive. Calls come from the whole dose curve; as a rule, active = well fitted activation curve with a large enough effect; inconclusive = small, poorly fitted or top-dose-only effect, or another doubt; inactive = no such curve, though single readings can be large or run the other way.
Potency is the fitted concentration of half-maximal effect.

The experiment in a line: qHTS of TDP-43 Inhibitors. Note: nearly all actives have a fitted effect of over 50% in size. The conditions noted are these: TDP-43 expressing yeast growth rescue, BacTiter-Glo, 24 h; series mostly up to 46.1 µM. The essentials: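 Galactose-induced TDP-43 yeast, OD600=0.02, compound pinned; 24 hr, 30 deg C; BacTiter-Glo luminescence for growth. Inhibitors of TDP-43 toxicity read as activators.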
Background: qHTS replaces the single test concentration by a dilution series.
In the case of `COc1ccc(C(=O)NCC2CCCCC2)cc1S(=O)(=O)N1CCCC1`, the Potency result is “inactive”.

Consider `COc1ccc(C2=NS(=O)(=O)N(C)C(C(=O)N(C)Cc3ccccc3)=C2)cc1`, for which the Potency entry was “inactive”.

Take `CCCN(CCC)CCNC(=O)Cn1cnc2sc(C)c(S(=O)(=O)N3CCC(C)CC3)c2c1=O`: the Potency result is “inactive”.

Turning to `CCOCc1nnc(NC(=O)CCC2CCCCC2)s1`, the Potency entry is “inactive”.

For `COc1ccc(N)cc1NC(=O)CN1CCOCC1`, the Potency result was “inactive”.

In the case of `O=C(CCn1ccc2cc(S(=O)(=O)N3CCCC3)ccc21)NCc1cccc(Cl)c1`, the Potency result is “inactive”.

On to `COc1ccc(C2CC(=O)Nc3c2c(=O)nc2c(C)cccn32)cc1OC` (configuration not stated), for which the growth rescue (activation) was 25.6% [at 9.22 µM].

As for `CC(C)(C)c1ccc(C(=O)NCC(c2ccc(Cl)cc2)N2CCOCC2)cc1` (configuration not stated), the Potency result was “inactive”.

Take `O=C(COc1ccc(Cl)cc1)NCCSc1ccccc1`: the Potency is 17.8 µM (active).

For the molecule `COc1ccc(-n2c(SC)nc3sc4c(c3c2=O)CCN(C(C)=O)C4)cc1`, the Potency result was “inactive”.

Take `Cc1nc2ccc(NC(=O)N3CCC(c4ccccc4)C3)cc2nc1C` (configuration not stated): the Potency entry was “inactive”.

Consider `CCOC(=O)c1c(S(=O)(=O)NCC(=O)Nc2ccc(Cl)c(C(F)(F)F)c2)c(C)n(C)c1C`, for which the Potency entry was “inactive”.

As to `Cc1ccccc1CNC(=O)CCc1cn(Cc2ccccc2C)c2ccccc12`, the Potency entry is “inactive”.

In the case of `O=C(Cn1c(-c2cccs2)cc2ccccc21)NCCc1ccc(Cl)cc1`, the Potency result is “inactive”.

As for `COc1nc(N=C(N)N)nc2c(C)cccc12`, the Potency result is “inactive”.

Take `Cc1ccc(S(=O)(=O)c2nc(-c3cccs3)oc2N2CCCCC2)cc1`: the Potency entry was “inactive”.

Turning to `CCCNC(=O)CCC(=O)N1Cc2ccccc2Oc2ncccc21`, the growth rescue (activation) was 7.07% [at 9.22 µM].

Regarding `COc1ccc([N+](=O)[O-])cc1NC(=O)COC(=O)/C=C/c1ccco1`, the Potency result is “inactive”.

`Cc1ccc(CNC(=O)CCC(=O)N2Cc3ccccc3Oc3ncccc32)cc1`: the growth rescue (activation) was 14.9% [at 9.22 µM].

For `CCNS(=O)(=O)c1cc(-c2nnc(Nc3cccc(C(F)(F)F)c3)c3ccccc23)ccc1C`, the Potency entry was “inactive”.

As for `COc1ccc(-c2nc3ccc(Br)cn3c2Cc2ccc(C)cc2)cc1OC`, the Potency is 15.8 µM (active).

As for `CCOc1ccc(Nc2c(S(=O)(=O)c3ccccc3)cnc3ccccc23)cc1`, the Potency result is “inactive”.

For `CCc1cc(C(c2ccccc2OC)N2CCOCC2)c(NC(=O)c2ccccc2)s1` (configuration not stated), the Potency was 20 µM (active).

With `COc1ccc(CC(=O)Nc2ccc(-c3nc4ccccc4s3)c(C)c2)cc1`, the Potency result is “inactive”.

As for `C=CCn1c(-c2sc(-c3ccccc3)nc2C)n[nH]c1=S`, the Potency is 35.5 µM (active).

For the molecule `CCn1c(SCC(=O)Nc2ccccc2F)nc2c(c1=O)SC(C)C2` (configuration not stated), the Potency was 35.5 µM (active).

Consider `Cc1ccc(C)c(N2CCN(c3ccc4cc(S(=O)(=O)N5CCC(C)CC5)ccc4n3)CC2)c1`, for which the Potency entry is “inactive”.
